Source: the supplement of paper PMC8253809
Values joined by “and” are separate entries in the source; they are usually repeats but may differ in a detail not shown here. Equal entries are not always repeated.

How the values were obtained:
Test in all cases: growth inhibition (% activity, log2 RLU normalised to DMSO / staurosporine); higher = more growth inhibition
Conditions in all cases: 33 µM
[1] = system: DIPGX29 (H3.3 K27M diffuse intrinsic pontine glioma line)
Procedure, shortened: (§1)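 Approved drugs were tested in triplicate at a single final concentration of about 33 μM for 7 days at 37 °C, 5% CO2, on pHGG cell lines and H9-derived neural stem cells. Readout was CellTiter-Glo luminescence, log2-transformed and scaled per plate to % activity between solvent and positive control wells. The median over replicates gives the growth-inhibition value.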

[2] = system: DIPGX37 (H3.3 K27M diffuse intrinsic pontine glioma line)
Procedure, shortened: as §1

[3] = system: DIPGX7 (H3.3 K27M diffuse intrinsic pontine glioma line)
Procedure, shortened: as §1

[4] = system: DIPGX9 (diffuse intrinsic pontine glioma line)
Procedure, shortened: as §1

[5] = system: HGGX39 (paediatric high-grade glioma line)
Procedure, shortened: as §1

[6] = system: HGGX6 (H3.3 G34R paediatric high-grade glioma line)
Procedure, shortened: as §1

[7] = system: HNSC
Procedure, shortened: as §1

[8] = system: SUDIPGIV (diffuse intrinsic pontine glioma line)
Procedure, shortened: as §1

[9] = system: SUDIPGVI (diffuse intrinsic pontine glioma line)
Procedure, shortened: as §1

[10] = system: SUDIPGXIII (diffuse intrinsic pontine glioma line)
Procedure, shortened: as §1

Molecule `CS(=O)(=O)c1ccc(C(=O)Nc2ccc(Cl)c(-c3ccccn3)c2)c(Cl)c1` has a growth inhibition [1] of 2.56%, a growth inhibition [2] of 2.2% and a growth inhibition [3] of 3.42%. The growth inhibition [4] was 7.16%, the growth inhibition [5] was 5.46% and the growth inhibition [6] was 2.09%. It also gave a growth inhibition [7] of 4.02%, a growth inhibition [8] of 0.0205% and a growth inhibition [9] of 4.38%. The growth inhibition [10] was -0.808%.
For `C=CC(=O)N1CCC[C@@H](n2nc(-c3ccc(Oc4ccccc4)cc3)c3c(N)ncnc32)C1`, the growth inhibition [1] was 6.19%, the growth inhibition [2] was 0.894% and the growth inhibition [3] was 0.519%. For the same molecule, the growth inhibition [4] was 7.17%, the growth inhibition [5] was 1.36% and the growth inhibition [6] was 12.5%. The growth inhibition [7] was 10.8%, the growth inhibition [8] was -2.32% and the growth inhibition [9] was 2.15%. It also gave a growth inhibition [10] of -9.86%.
`CC1(C)S[C@@H]2[C@H](NC(=O)[C@H](N)c3ccc(O)cc3)C(=O)N2[C@H]1C(=O)O` was tested, and the growth inhibition [1] was -2.54% and 1.43%, the growth inhibition [2] was -2.93% and 3.86% and the growth inhibition [3] was -1.48% and 1.69%. For the same molecule, the growth inhibition [4] was 0.486% and 1.84%, the growth inhibition [5] was 0.0264% and 2.87% and the growth inhibition [6] was 0.163% and 3.37%. The growth inhibition [7] was -3.3% and 1.46%, the growth inhibition [8] was -1.85% and 0.698% and the growth inhibition [9] was -2.12% and 2.79%. The growth inhibition [10] was 7.41% and 0.66%.
`COc1ccc2c(c1)c(CC(=O)OCC(=O)O)c(C)n2C(=O)c1ccc(Cl)cc1` gave a growth inhibition [1] of 4.7%, a growth inhibition [2] of 5.04% and a growth inhibition [3] of 3.74%. It also gave a growth inhibition [4] of 5.54%, a growth inhibition [5] of 6.62% and a growth inhibition [6] of 4.04%. It also gave a growth inhibition [7] of 6.99%, a growth inhibition [8] of -0.727% and a growth inhibition [9] of 5.09%. The growth inhibition [10] was 1.16%.
For `Oc1c(Cl)cc(Cl)c2cccnc12`, the growth inhibition [1] was 4.67%, the growth inhibition [2] was 3.08% and the growth inhibition [3] was 4.55%. It also gave a growth inhibition [4] of 5.64%, a growth inhibition [5] of 6.44% and a growth inhibition [6] of -1.25%. The growth inhibition [7] was 44.3%, the growth inhibition [8] was 3.67% and the growth inhibition [9] was 4.23%. For the same molecule, the growth inhibition [10] was 2.6%.
`CC(C)(C)c1ccc(C(O)CCCN2CCC(C(O)(c3ccccc3)c3ccccc3)CC2)cc1` (stereo not given) was tested, and the growth inhibition [1] was -0.594%, the growth inhibition [2] was -0.074% and the growth inhibition [3] was 0.488%. For the same molecule, the growth inhibition [4] was 0.591%, the growth inhibition [5] was 2.84% and the growth inhibition [6] was 1.58%. The growth inhibition [7] was 0.144%, the growth inhibition [8] was -0.418% and the growth inhibition [9] was -2.2%. For the same molecule, the growth inhibition [10] was -0.826%.
`O=C([O-])[C@H](O)[C@@H](O)[C@H](O)[C@H](O)CO.[Na+]` was tested, and the growth inhibition [1] was 0.856%, the growth inhibition [2] was 4.24% and the growth inhibition [3] was 2.56%. It also gave a growth inhibition [4] of 1.18%, a growth inhibition [5] of 1.7% and a growth inhibition [6] of 0.0619%. The growth inhibition [7] was 3.09%, the growth inhibition [8] was 1.5% and the growth inhibition [9] was 2.94%. For the same molecule, the growth inhibition [10] was -0.611%.
With `CC(=O)O[C@H]1CC[C@@]2(C)C(=CC[C@@H]3[C@@H]2CC[C@]2(C)C(c4cccnc4)=CC[C@@H]32)C1` the growth inhibition [1] was 0.369%, the growth inhibition [2] was -0.0357% and the growth inhibition [3] was -0.259%. It also gave a growth inhibition [4] of 0.906%, a growth inhibition [5] of 2.75% and a growth inhibition [6] of -0.409%. It also gave a growth inhibition [7] of -1.27%, a growth inhibition [8] of -0.864% and a growth inhibition [9] of -0.189%. It also gave a growth inhibition [10] of -0.391%.
With `COc1ccc(Cl)cc1C(=O)NCCc1ccc(S(=O)(=O)NC(=O)NC2CCCCC2)cc1` the growth inhibition [1] was -0.549%, the growth inhibition [2] was 1.98% and the growth inhibition [3] was -0.628%. The growth inhibition [4] was -1.16%, the growth inhibition [5] was 1.11% and the growth inhibition [6] was 0.0176%. It also gave a growth inhibition [7] of 2.28%, a growth inhibition [8] of 0.343% and a growth inhibition [9] of 1.26%. For the same molecule, the growth inhibition [10] was -1.12%.
Molecule `CCN(CC)CCCC(C)Nc1ccnc2cc(Cl)ccc12` (stereo not given) has a growth inhibition [1] of 2.54%, a growth inhibition [2] of 3.91% and a growth inhibition [3] of 3.48%. It also gave a growth inhibition [4] of 2.75%, a growth inhibition [5] of 2.84% and a growth inhibition [6] of 2.74%. It also gave a growth inhibition [7] of 2.95%, a growth inhibition [8] of 1.72% and a growth inhibition [9] of 2.6%. It also gave a growth inhibition [10] of 0.0881%.
Molecule `O=C(c1ccc(OCCN2CCCCC2)cc1)c1c(-c2ccc(O)cc2)sc2cc(O)ccc12` has a growth inhibition [1] of 8.18%, a growth inhibition [2] of -0.349% and a growth inhibition [3] of 22.3%. The growth inhibition [4] was 1.84%, the growth inhibition [5] was 6.41% and the growth inhibition [6] was 7.69%. It also gave a growth inhibition [7] of 1.59%, a growth inhibition [8] of 0.509% and a growth inhibition [9] of -4.3%. For the same molecule, the growth inhibition [10] was 2.77%.
Work on `Cc1noc(NS(=O)(=O)c2ccc(N)cc2)c1C` yielded a growth inhibition [1] of -0.149%, a growth inhibition [2] of -0.401% and a growth inhibition [3] of -0.198%. For the same molecule, the growth inhibition [4] was -0.0916%, the growth inhibition [5] was 2.16% and the growth inhibition [6] was -1.61%. It also gave a growth inhibition [7] of 29.4%, a growth inhibition [8] of -0.587% and a growth inhibition [9] of -0.478%. The growth inhibition [10] was -3.55%.
`O=c1n(CCCN2CCN(c3cccc(Cl)c3)CC2)nc2ccccn12` gave a growth inhibition [1] of 3.64%, a growth inhibition [2] of 2.01% and a growth inhibition [3] of 4.26%. It also gave a growth inhibition [4] of 3.67%, a growth inhibition [5] of 4.78% and a growth inhibition [6] of 3.57%. The growth inhibition [7] was 6.62%, the growth inhibition [8] was 2.09% and the growth inhibition [9] was 4.36%. It also gave a growth inhibition [10] of 0.00306%.
Work on `C[C@@H](Oc1cc(-c2cnn(C3CCNCC3)c2)cnc1N)c1c(Cl)ccc(F)c1Cl` yielded a growth inhibition [1] of 26.5%, a growth inhibition [2] of 7.08% and a growth inhibition [3] of 9.03%. The growth inhibition [4] was 10.8%, the growth inhibition [5] was 16.1% and the growth inhibition [6] was 13.5%. The growth inhibition [7] was 54.5%, the growth inhibition [8] was 6.53% and the growth inhibition [9] was 17.5%. For the same molecule, the growth inhibition [10] was 1.64%.
`CN(C)CCc1c[nH]c2ccc(CS(=O)(=O)N3CCCC3)cc12` showed a growth inhibition [1] of 1.96%, a growth inhibition [2] of 3.12% and a growth inhibition [3] of 1.45%. The growth inhibition [4] was 1.71%, the growth inhibition [5] was 2.56% and the growth inhibition [6] was 3.04%. It also gave a growth inhibition [7] of 1.98%, a growth inhibition [8] of 0.896% and a growth inhibition [9] of 3.66%. It also gave a growth inhibition [10] of -0.309%.
Molecule `CCCc1cc(=O)[nH]c(=S)[nH]1` has a growth inhibition [1] of -0.542%, a growth inhibition [2] of 1.03% and a growth inhibition [3] of -0.794%. For the same molecule, the growth inhibition [4] was 1.7%, the growth inhibition [5] was -0.649% and the growth inhibition [6] was -0.265%. It also gave a growth inhibition [7] of -0.282%, a growth inhibition [8] of -1.58% and a growth inhibition [9] of 0.156%. For the same molecule, the growth inhibition [10] was 1.61%.
Work on `CCOc1cc(CC(=O)N[C@@H](CC(C)C)c2ccccc2N2CCCCC2)ccc1C(=O)O` yielded a growth inhibition [1] of 0.598%, a growth inhibition [2] of -0.0763% and a growth inhibition [3] of 1.67%. It also gave a growth inhibition [4] of -0.0677%, a growth inhibition [5] of 0.171% and a growth inhibition [6] of -1.18%. For the same molecule, the growth inhibition [7] was -2.28%, the growth inhibition [8] was -0.496% and the growth inhibition [9] was -6.9%. It also gave a growth inhibition [10] of -1.55%.
For `COC(=O)[C@@H]1CC2=CC(=O)CC[C@]2(C)[C@@]23O[C@@H]2C[C@@]2(C)[C@@H](CC[C@@]24CCC(=O)O4)[C@H]13`, the growth inhibition [1] was 0.0665%, the growth inhibition [2] was 2.47% and the growth inhibition [3] was -0.276%. The growth inhibition [4] was 0.756%, the growth inhibition [5] was 1.45% and the growth inhibition [6] was 1.56%. The growth inhibition [7] was -0.69%, the growth inhibition [8] was 0.898% and the growth inhibition [9] was 1.05%. For the same molecule, the growth inhibition [10] was 0.0503%.
`CC1CC(OC(=O)C(O)c2ccccc2)CC(C)(C)C1` (stereo not given) showed a growth inhibition [1] of -0.681%, a growth inhibition [2] of 1.83% and a growth inhibition [3] of 0.84%. For the same molecule, the growth inhibition [4] was 0.0624%, the growth inhibition [5] was 1.43% and the growth inhibition [6] was -3.88%. It also gave a growth inhibition [7] of 10.7%, a growth inhibition [8] of 2.02% and a growth inhibition [9] of 0.402%. For the same molecule, the growth inhibition [10] was 1.8%.
`Clc1ccccc1C(c1ccccc1)(c1ccccc1)n1ccnc1` gave a growth inhibition [1] of 3.31%, a growth inhibition [2] of 0.662% and a growth inhibition [3] of 3.85%. The growth inhibition [4] was 6.07%, the growth inhibition [5] was 16.9% and the growth inhibition [6] was 14.3%. It also gave a growth inhibition [7] of 31.3%, a growth inhibition [8] of 26.9% and a growth inhibition [9] of 2.55%. It also gave a growth inhibition [10] of 42.1%.
